AmpC no deterg = qHTS Inhibitors of AmpC Beta-Lactamase (assay without detergent). P00811. AmpC nitrocefin hydrolysis, absorbance 480 nm, 0.0001% Triton. Potency, µM (highest dose often 57.1 µM), hits mostly inhibitors. 330,000 tested, 0.52% active; note: nearly all actives have a fitted effect of over 20% in size
Target sequence (P00811 whole entry, looked up): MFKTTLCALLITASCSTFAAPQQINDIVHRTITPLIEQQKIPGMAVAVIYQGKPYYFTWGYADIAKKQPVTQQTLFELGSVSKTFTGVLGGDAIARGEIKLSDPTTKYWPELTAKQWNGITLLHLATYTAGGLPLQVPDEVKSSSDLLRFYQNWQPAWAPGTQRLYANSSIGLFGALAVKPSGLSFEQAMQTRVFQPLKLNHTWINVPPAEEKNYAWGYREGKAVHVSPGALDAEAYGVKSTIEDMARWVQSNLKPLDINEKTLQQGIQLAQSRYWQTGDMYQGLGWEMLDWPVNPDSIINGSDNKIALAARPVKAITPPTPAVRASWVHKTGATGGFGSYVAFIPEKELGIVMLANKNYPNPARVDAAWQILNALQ
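20 mM phosphate pH 7.0 + 0.01% (detergent screen) or 0.0001% Triton X-100; 5.3 nM AmpC reagent; cpd preinc 15 min RT; nitrocefin (800 uM stock) to start; A480 q20 s × 4 min; Activity was normalised to no-enzyme and no-compound control wells.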
NS1 inh = qHTS Assay for Inhibitors of Influenza NS1 Protein Function; 270,000 tested, 0.4% active; Potency, µM (doses to about 46.1 µM); AID 2326, 2010; calls by dose curve; note: actives are rising curves; nearly all actives have a fitted effect of over 50% in size
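Compounds were scored for reversing the slow growth caused by influenza A NS1 in S. cerevisiae, measured by optical density at 600 nm. Assay medium contained 2% galactose at pH 6.0; NS1-free yeast of the same strain were the positive control.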
Shiga inhibitor = A qHTS for Small Molecule Inhibitors of Shiga Toxin; Vero cells, Shiga toxin protein synthesis inhibition reporter; inhibition, % at 38.7 µM; 290,000 tested, 9.2% active; AID 2315, 2010; in the data active = inhibition mostly above about 28%, no sharp cut-off; inactive = mostly below about 43%
AmpC inh detg = qHTS Inhibitors of AmpC Beta-Lactamase (assay with detergent). P00811. AmpC hydrolysis of nitrocefin, absorbance 480 nm, 0.01% Triton. Potency, µM (series often up to 114 µM), usual class: inhibitors. 370,000 tested, 0.041% active. AID 485294, 2010; note: nearly all actives have a fitted effect of over 25% in size
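AmpC (5.3 nM in the dispensed reagent) in 20 mM phosphate pH 7.0 with 0.01% (detergent screen) or 0.0001% Triton X-100 was preincubated with compounds for 15 min at room temperature. Nitrocefin was then added from an 800 uM solution, and hydrolysis was followed at 480 nm.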
CHX counter = Cycloheximide Counterscreen for Small Molecule Inhibitors of Shiga Toxin | cell reporter, cycloheximide protein synthesis inhibition counterscreen | max response, % | 300,000 tested, 12% active; in the data active = max response mostly above about 13%, no sharp cut-off; inactive = mostly below about 14%; note: read at 38.3 µM for the half of the compounds with a filed dose
Each line names hits and unclear results; the compound was inactive in the other large screens. Many of the other results were omitted from the sample, so hits are more common in it than they were. Unless noted, calls come from the whole dose curve; as a rule, active = well fitted curve in the direction sought with a large enough effect; inconclusive = small, poorly fitted or top-dose-only effect, or another doubt; inactive = no such curve, though single readings can be large; an effect the other way counts as inactive or inconclusive.

COc1ccccc1-n1c(-c2ccccc2)nc2ccccc2c1=O	AmpC inh detg inconclusive
CCCCn1c(=O)c(C(=O)Nc2ccccc2)c(O)c2ccccc21	none
Cc1ccc(NC(=S)Nc2cccc3cnccc23)cc1	CHX counter 25.7
CSc1ccccc1C(=O)NC(C)c1ccc(-n2ccnc2)cc1 (stereo not drawn)	none
CC1CC(C)CN(c2oc(-c3ccco3)nc2C#N)C1 (stereo not drawn)	CHX counter 13.2
COc1ccc(/C=C2/SC(=S)N(CCCC(=O)N3CCN(C)CC3)C2=O)cc1	Shiga inhibitor 35, CHX counter 12
COc1ccc2[nH]c3c(c2c1)CCN=C3C	AmpC inh detg inconclusive (no result: NS1 inh, Shiga inhibitor, CHX counter)
CC(=O)N1CCCc2cc(S(=O)(=O)N3CCC(C(=O)N(Cc4ccccc4)C(C)C)CC3)ccc21	none (no result: AmpC no deterg, NS1 inh, Shiga inhibitor, CHX counter)
Cc1cc(N2CCOCC2)nc2ccc(Cc3ccc4nc(N5CCOCC5)cc(C)c4c3)cc12	none (no result: AmpC no deterg, Shiga inhibitor, AmpC inh detg, CHX counter)
CC1=NN(C(=O)c2ccc(C)cc2)C(O)(C(F)(F)OC(F)(F)F)C1 (stereo not drawn)	Shiga inhibitor 72, CHX counter 31
CCn1c(CN2CCOCC2)nc2cc(NC(=O)c3ccc([N+](=O)[O-])cc3)ccc21	none (no result: AmpC no deterg, NS1 inh, Shiga inhibitor, CHX counter)
COc1ccc(CNC(=O)CCc2c(C)c3ccc(OC)c(C)c3oc2=O)cc1OC	none (no result: AmpC no deterg, NS1 inh, Shiga inhibitor, CHX counter)
COc1ccc(-c2cc(=O)c3cc(OC)ccc3[nH]2)cc1	Shiga inhibitor 94, AmpC inh detg inconclusive, CHX counter 61
O=C(NC1CCCCCC1)c1cc(-c2ccccn2)nc2ccccc12	AmpC inh detg inconclusive (no result: NS1 inh)
COc1cc(OC)cc(OC(=O)c2ccc3c(=O)n4c(nc3c2)CCC4)c1	none (no result: NS1 inh, Shiga inhibitor, CHX counter)
c1cc(-c2cnn3cc(-c4ccc(OCCN5CCCCC5)cc4)cnc23)ccn1	Shiga inhibitor 27, CHX counter 40 (no result: AmpC no deterg, NS1 inh, AmpC inh detg)
N#Cc1nc(-c2ccco2)oc1N1CCc2ccccc2C1	Shiga inhibitor 90.5, CHX counter 25.3
CN=C1N[C@H](c2ccccc2)N(c2ccccc2)S1	CHX counter 27 (no result: AmpC no deterg, NS1 inh, AmpC inh detg)
Cc1ccc(NC(=S)Nc2cccc3cnccc23)cc1C	CHX counter 32.2
C/C=C1\COC(C(=O)NCCN2CCOCC2)(C(F)(F)F)C=C1C=C1CCCCC1 (stereo not drawn)	none (no result: AmpC no deterg, NS1 inh, AmpC inh detg)
O=C1C(Cl)=C(N2CCCCCC2)C(=O)N1c1ccc(Br)cc1	AmpC inh detg inconclusive
CCOc1ccc(-c2ccc(NS(=O)(=O)c3cc(C)c(C)cc3C)cc2)nn1	none (no result: AmpC no deterg, NS1 inh, Shiga inhibitor, CHX counter)
O=C(c1cc(-c2ccc(F)cc2)on1)N1CCOCC1	CHX counter 27
c1cc(CCN2CCCCC2)ccn1	none (no result: AmpC no deterg, Shiga inhibitor, AmpC inh detg, CHX counter)
COCCCNC(=O)CS(=O)(=O)Cc1nc(-c2cccc(OC)c2)oc1C	none
COCCC1CCCCN1C(=O)c1cc(COc2ccc(C)nc2)on1 (stereo not drawn)	CHX counter 49
Cc1ccc2c(Cl)c(C(=O)NCCc3ccccc3)sc2c1	Shiga inhibitor 123.9, CHX counter 48.2
O=C(CSc1nc(-c2ccccc2Cl)ns1)NCc1ccco1	none
COc1ccc(-c2nc(CS(=O)(=O)CC(=O)Nc3ccc(Cl)cc3)c(C)o2)cc1	AmpC no deterg 4µM, Shiga inhibitor 40, CHX counter 19
COc1ccc(C(=O)c2c(N)c(C(=O)Nc3ccccc3Cl)c3ccccn23)cc1	none (no result: AmpC no deterg, NS1 inh, Shiga inhibitor, CHX counter)
Cc1coc2c(C)c3oc(=O)c(CCC(=O)N(C)CC(=O)O)c(C)c3cc12	none
c1ccc(OCCSc2nnc3sc4ccccc4n23)cc1	Shiga inhibitor 44.8
Cc1ccc(C)c(S(=O)(=O)c2nnn3c2nc(NC2CCCC2)c2sccc23)c1	none (no result: AmpC no deterg, NS1 inh, Shiga inhibitor, CHX counter)
O=C(c1cc(-c2ccccc2)on1)N1CCc2ccccc2C1	none
COc1ccc2[nH]c3ccccc3c2c1	CHX counter 32
CCOC(=O)C1CCCN(C(=O)c2cc(-c3ccc(C)cc3)on2)C1 (stereo not drawn)	Shiga inhibitor 113, CHX counter 58
C=CCSC(=C(C#N)C#N)c1cc2c([nH]1)CCCC2	CHX counter 25
O=C(Nc1ccccc1Br)c1cc(S(=O)(=O)NC2CCCCC2)ccc1F	none (no result: AmpC no deterg, NS1 inh, Shiga inhibitor, CHX counter)
CCCCNC(=O)Oc1c(Br)cc2sc(=O)oc2c1Br	AmpC no deterg inconclusive, AmpC inh detg 45µM
CC(C)(C)NC(=O)Nc1ccc(Br)cc1	Shiga inhibitor 83, CHX counter 39
N/C(=N\OC(=O)Nc1ccccc1)c1ncc([N+](=O)[O-])s1	CHX counter 28.2
CCc1ccccc1NC(=O)CN1C(=O)C2CCCN2c2ccc(S(=O)(=O)N(CC)CC)cc21 (stereo not drawn)	none (no result: AmpC no deterg, NS1 inh, Shiga inhibitor, CHX counter)
CCN(CC)C(=O)CSc1nnc2sc3ccccc3n12	none
CCCCN(C)C(=O)CS(=O)(=O)Cc1nc(-c2cccc(OC)c2)oc1C	AmpC no deterg 11µM, AmpC inh detg inconclusive
CCOC(=O)CCCc1c[nH]c2ccccc12	none
CCN(CC)CC(C)OC(=O)c1ccccc1Cl (stereo not drawn)	none (no result: NS1 inh)
C(=N\Nc1nc2ccccc2[nH]1)/c1ccncc1	Shiga inhibitor 69.0, AmpC inh detg inconclusive, CHX counter 32.5 (no result: NS1 inh)
CN1CCN(C(=O)c2cc(-c3ccccc3)on2)CC1	Shiga inhibitor 109, CHX counter 38
CCNc1nc2ccccc2[nH]1	none
CC(C)NCc1cccc([N+](=O)[O-])c1	none
CSCc1ccc(C(=O)NC(C)c2ccc(-n3ccnc3)cc2)cc1 (stereo not drawn)	CHX counter 17.8
Cn1ncc(Br)c1C(=O)NC12CC3CC(CC(C3)C1)C2	AmpC inh detg inconclusive
Cc1cccc(-c2nc3ccccc3n3c(-c4ccccc4)c4c(=O)n(C)c(=O)n(C)c4c23)c1	none (no result: AmpC no deterg, NS1 inh, Shiga inhibitor, CHX counter)
COc1ccc(/C=C2/SC(=S)N(CC(=O)O)C2=O)cc1OCc1ccc(Cl)cc1	NS1 inh inconclusive, Shiga inhibitor 42, CHX counter 33
CC1=NN(C(=O)c2ccccc2-n2cccc2)C(O)(C(F)(F)F)C1 (stereo not drawn)	none
Cc1cccc(C)c1OCc1cc(C(=O)N2CCC[C@H]2C(N)=O)no1	none
Cn1cc(C(=O)NS(=O)(=O)Nc2ccc(Br)cc2)c2ccccc21	none
O=C(CCCc1c[nH]c2ccccc12)N1CCCCCC1	AmpC inh detg inconclusive, CHX counter 20
CCN1C(=O)NC(c2ccccc2)C1=O (stereo not drawn)	none (no result: NS1 inh, Shiga inhibitor, CHX counter)
CCOC(=O)N1N=C(c2ccc(C)cc2)CC1(O)C(F)(F)F (stereo not drawn)	Shiga inhibitor 36, CHX counter 15
CCOC(=O)N1CCN(c2c(NCc3ccccc3Cl)c(=O)c2=O)CC1	none
O=C(O)c1ccc(/C=N/Nc2nc3ccccc3[nH]2)cc1	CHX counter 16.1
O=C(CCc1c[nH]c2ccccc12)N1CCN(S(=O)(=O)c2ccc(F)cc2)CC1	AmpC inh detg inconclusive (no result: NS1 inh, Shiga inhibitor, CHX counter)
COCCCC1CCN(C(=O)c2cc(COc3ccc(C)nc3)on2)CC1	none
CCc1ccccc1N(C)C(=O)c1nn(-c2ccc(OC)cc2)c(=O)c2c1c1ccccc1n2C	none (no result: AmpC no deterg, NS1 inh, Shiga inhibitor, CHX counter)
CCN(CC)C(=O)COc1ccc2oc(-c3ccco3)cc(=O)c2c1	CHX counter 19
O=C(O)C(=O)/C(=C\c1ccccc1)c1ccc2ccccc2n1	Shiga inhibitor 89, CHX counter 34
FC(F)(F)c1ccccc1NC(=S)Nc1cccc2cnccc12	none (no result: NS1 inh)

Compound activity deposited in PubChem by National Center for Advancing Translational Sciences (NCATS).
